# Measured values taken from publication PMC11995724, “Antibiotic target discovery by integrated phenotypic and activity-based profiling of electrophilic fragments” (Cell chemical biology, 2025).
# Among all 3,200 compounds or so, about 75 (2%) showed an effect of 50% or more. The full list was thinned out, with strong results kept by preference.
# Tested on: T1, S. aureus MSSA476
# T1 construct: MSSA476
# Parameters: species or system S. aureus MSSA476 (TSB) or V. cholerae SAD30 (LB); 384-well bacterial growth screen at 25 uM, OD600 relative to DMSO control
# Conditions: 25 µM; inhibitor
row,SMILES,% of control remaining [%]
1,"CCn1c(-c2ccccc2)c(C(=O)CCl)c2ccccc21 [10-E12, 2-chloro-1-(1-ethyl-2-phenyl-1H-indol-3-yl)ethan-1-one]",-0.3125
2,"CC(Cl)C(=O)c1ccc(Cl)cc1 (stereo not shown) [10-O04, 2-chloro-1-(4-chlorophenyl)propan-1-one]",129.063
3,"N#Cc1ccc(NC(=O)CCl)cc1Cl [4-N03, 2-chloro-N-(3-chloro-4-cyanophenyl)acetamide]",74.7022
4,"C=CC(=O)Nc1ccc(C(=O)N2CCC3(CC2)OCCCO3)cc1 [2-D16, N-(4-{1,5-dioxa-9-azaspiro[5.5]undecane-9-carbonyl}phenyl)prop-2-enamide]",123.586
